The values below come from PubChem BioAssay (EPA / NIEHS).

Assay [1] addresses Bile acid receptor (Homo sapiens) (UniProt Q96RI1). The assay is described as follows: ATG_IR1_CIS: Attagene CIS-FACTORIAL HepG2 Assay for human Nuclear Receptor Subfamily 1 Group H Member 4 (NR1H4), IR1 submotif (AID 2282946). The settings on record: IR1 reporter transcription, actives raise or lower the signal. The method, boiled down:
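Fluorescence of capillary-separated, HpaI-digested RT-PCR reporter products gave IR1-element mRNA induction in HepG2 cells 24 h after dosing. Endogenous transcription factors drove the cis-regulated reporters; activity was fitted bidirectionally against DMSO.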

The nature of assay [2]: ATG_GRE_CIS: Attagene CIS-FACTORIAL HepG2 Assay for human Glucocorticoid Response Elements (GRE) (AID 2282947). The settings on record: HepG2 GRE cis-reporter, Attagene multiplex mRNA; actives raise or lower the signal. The method, boiled down:
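Read-out: fluorescent reporter-transcript fragments separated by capillary electrophoresis after RT-PCR. Transiently transfected HepG2 cells carrying cis-element-driven reporter units were dosed for 24 h; gain or loss of signal fitted against DMSO control.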

A short description of assay [3]: ATG_ISRE_CIS: Attagene CIS-FACTORIAL HepG2 Assay for human Interferon Regulatory Factor 1 (IRF1) binding to an Interferon-Stimulated Response Element (ISRE) (AID 2282948). The note with it: HepG2 ISRE cis-reporter (Attagene), mRNA transcription readout; actives raise or lower the signal. The method, boiled down: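 Endogenous transcription factor activity read as reporter transcript abundance via RT-PCR and capillary electrophoresis. HepG2 cells transiently transfected, 24 h chemical exposure. Gain or loss fitted against DMSO baseline.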

The nature of assay [4]: ATG_M_32_CIS: Attagene CIS-FACTORIAL HepG2 Assay for M32 Transcription Factor (Internal Marker) (AID 2282949).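 Note: background control marker of the multiplexed CIS panel rather than a real target.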 The settings on record: HepG2 Attagene cis-factorial M32 reporter, mRNA; actives raise or lower the signal. In short, it runs like this:
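Using DMSO as baseline, bidirectional curve fits were applied to reporter mRNA signals. These came from transiently transfected HepG2 cells exposed for 24 h, with RNA analysed by RT-PCR, FAM primer extension, HpaI digestion and CE.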

A short description of assay [5]: ATG_M_06_CIS: Attagene CIS-FACTORIAL HepG2 Assay for M06 Transcription Factor (Internal Marker) (AID 2282950). The note with it: HepG2 Attagene CIS-FACTORIAL M06 internal marker reporter; actives raise or lower the signal. The method, boiled down: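 One of many multiplexed endpoints: HepG2 reporter mRNA after 24 h dosing, detected by RT-PCR and capillary electrophoresis fluorescence; gain or loss of signal analysed against DMSO.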

Assay [6] addresses Hypoxia-inducible factor 1-alpha (Homo sapiens) (UniProt Q16665). Kind of assay: ATG_HIF1a_CIS: Attagene CIS-FACTORIAL HepG2 Assay for human Hypoxia Inducible Factor 1 (HIF1A) (AID 2282951). The note with it: HepG2 Attagene cis-factorial HIF1a reporter transcription; actives raise or lower the signal. In short, it runs like this:
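In this multiplexed cell assay, HepG2 cells bearing transfected cis reporters are dosed for 24 h and reporter mRNA is read by RT-PCR plus capillary electrophoresis; signal increases and decreases are both scored against DMSO.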

Assay [7] has as its target Hepatocyte nuclear factor 6 (Homo sapiens) (UniProt Q9UBC0). Kind of assay: ATG_HNF6_CIS: Attagene CIS-FACTORIAL HepG2 Assay for human Hepatocyte Nuclear Factor 6 (HNF6) (AID 2282952). The settings on record: HepG2 Attagene cis-factorial HNF6 reporter transcription; actives raise or lower the signal. The method, boiled down: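 Activity values derive from bidirectional fitting against DMSO of reporter mRNA levels, measured by capillary electrophoresis of labelled RT-PCR products from HepG2 cells exposed 24 h.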

The target in assay [8] is Heat shock factor protein 1 (Homo sapiens) (UniProt Q00613). The assay is described as follows: ATG_HSE_CIS: Attagene CIS-FACTORIAL HepG2 Assay for human Heat Shock Transcription Factor 1 (HSE) (AID 2282953). The note with it: HepG2 HSE cis-reporter, Attagene RNA transcription; actives raise or lower the signal. In short, it runs like this:
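Using HepG2 with transfected cis-driven reporter constructs, compound effects on endogenous factor activity are scored as reporter mRNA change at 24 h. Detection: RT-PCR, HpaI digestion, capillary electrophoresis; bidirectional fitting to DMSO.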

Assay [9] in a line: ATG_MRE_CIS: Attagene CIS-FACTORIAL HepG2 Assay for human Metal Responsive Element (MRE) (AID 2282954). The settings on record: HepG2 MRE cis-reporter transcription, Attagene multiplex; actives raise or lower the signal. The method, boiled down: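 RT-PCR/capillary electrophoresis readout of reporter mRNA, 24 h post-dosing, in HepG2 cells transfected with multiplexed cis-regulated reporter constructs. Gain or loss of signal fitted bidirectionally against DMSO baseline.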

A short description of assay [10]: ATG_PBREM_CIS: Attagene CIS-FACTORIAL HepG2 Assay for human Phenobarbital-responsive Enhancer Module (PBREM) (AID 2282955). The settings on record: HepG2 PBREM cis-reporter, Attagene multiplexed transcription; actives raise or lower the signal. The method, boiled down: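 After a 24 h incubation with test chemical, transfected HepG2 cells yield total RNA; reporter-specific RT-PCR products are fluorescently labelled, HpaI-digested and resolved by capillary electrophoresis against ROX size standards.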

In assay [11] the target is Paired box protein Pax-6 (Homo sapiens) (UniProt P26367). The assay is described as follows: ATG_Pax6_CIS: Attagene CIS-FACTORIAL HepG2 Assay for human Paired Box 6 (PAX6) (AID 2282956). The note with it: HepG2 CIS-FACTORIAL PAX6 reporter transcription, RNA readout; actives raise or lower the signal. The method, boiled down:
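Read-out is reporter transcript level, measured by RT-PCR with fluorescent primer extension and capillary electrophoresis after 24 h dosing of transfected HepG2 cells. Activity in either direction fitted relative to DMSO control.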

The nature of assay [12]: ATG_PXRE_CIS: Attagene CIS-FACTORIAL HepG2 Assay for human Pregnane X Receptor Element (PXRE) (AID 2282957). The note with it: HepG2 Attagene CIS-FACTORIAL PXRE reporter, mRNA; actives raise or lower the signal. In short, it runs like this:
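Fluorescent capillary electrophoresis of amplified reporter cDNA gave the signal, collected 24 h after dosing HepG2 cells that held transfected cis-element reporter constructs.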

Assay [13] in a line: ATG_PPRE_CIS: Attagene CIS-FACTORIAL HepG2 Assay for human Peroxisome Proliferator-activated Response Element (PPRE) (AID 2282958). The note with it: HepG2 PPRE cis-element reporter, Attagene transcription factor profiling; actives raise or lower the signal. The method, boiled down: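 Multiplexed reporter transcription units under cis-regulatory promoters were transfected into HepG2 cells to capture endogenous factor activity. A 24 h incubation preceded RNA isolation and fluorescent RT-PCR fragment analysis.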

The nature of assay [14]: ATG_RORE_CIS: Attagene CIS-FACTORIAL HepG2 Assay for human RAR-related Orphan Receptor Element (RORE) (AID 2282959). The note with it: HepG2 Attagene cis-factorial RORE reporter, mRNA; actives raise or lower the signal. In short, it runs like this: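 Fluorescence intensity of reporter-specific cDNA fragments, separated by capillary electrophoresis, gives the signal. Source: HepG2 liver cells transiently transfected with cis-element reporters and exposed 24 h; DMSO-normalized bidirectional fit.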

Assay [15] in a line: ATG_Sox_CIS: Attagene CIS-FACTORIAL HepG2 Assay for human SRY-box transcription factor (SOX) (AID 2282960). The note with it: HepG2 Attagene cis-factorial SOX reporter, mRNA; actives raise or lower the signal. In short, it runs like this:
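After 24 h of chemical treatment, transfected HepG2 reporter cells are lysed for total RNA. Transcript levels come from RT-PCR with labelled primer extension and capillary electrophoresis, analysed bidirectionally versus DMSO.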

In assay [16] the target is Transcription factor Sp1 (Homo sapiens) (UniProt P08047). The assay is described as follows: ATG_Sp1_CIS: Attagene CIS-FACTORIAL HepG2 Assay for human Specificity Protein 1 (Sp1) (AID 2282961). The note with it: HepG2 Sp1 cis-reporter transcription, actives raise or lower the signal. The method, boiled down: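 Sp1-driven reporter mRNA, read as capillary electrophoresis fluorescence after RT-PCR, in transiently transfected HepG2 cells dosed for 24 h; signal change in either direction relative to DMSO.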
Chain of Transcription factor Sp1 (Homo sapiens) (P08047 whole entry, looked up): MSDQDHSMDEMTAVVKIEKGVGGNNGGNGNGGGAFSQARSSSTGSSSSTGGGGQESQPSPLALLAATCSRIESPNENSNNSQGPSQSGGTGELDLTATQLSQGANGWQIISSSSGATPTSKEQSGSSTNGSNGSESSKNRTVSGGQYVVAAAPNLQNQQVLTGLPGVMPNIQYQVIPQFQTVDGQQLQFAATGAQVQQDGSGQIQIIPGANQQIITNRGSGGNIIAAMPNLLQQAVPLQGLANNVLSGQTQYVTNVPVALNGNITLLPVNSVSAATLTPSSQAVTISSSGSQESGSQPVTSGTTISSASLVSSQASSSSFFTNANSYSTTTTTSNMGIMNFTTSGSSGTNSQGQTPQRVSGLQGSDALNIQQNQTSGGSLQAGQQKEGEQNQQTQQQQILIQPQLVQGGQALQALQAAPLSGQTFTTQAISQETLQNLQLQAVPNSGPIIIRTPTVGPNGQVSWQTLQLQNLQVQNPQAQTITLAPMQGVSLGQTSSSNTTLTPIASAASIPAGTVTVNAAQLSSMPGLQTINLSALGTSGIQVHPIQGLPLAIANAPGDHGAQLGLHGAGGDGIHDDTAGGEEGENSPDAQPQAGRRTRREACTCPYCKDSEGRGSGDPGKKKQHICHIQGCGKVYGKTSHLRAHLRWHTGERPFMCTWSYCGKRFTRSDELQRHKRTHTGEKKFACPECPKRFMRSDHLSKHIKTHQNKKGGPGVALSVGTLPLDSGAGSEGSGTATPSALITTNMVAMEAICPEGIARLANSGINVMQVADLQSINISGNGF

A short description of assay [17]: ATG_SREBP_CIS: Attagene CIS-FACTORIAL HepG2 Assay for human Sterol Regulatory Element Binding (SREBP) (AID 2282962). The note with it: HepG2 Attagene cis-factorial SREBP reporter, mRNA; actives raise or lower the signal. In short, it runs like this:
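Endogenous SREBP activity read as cis-element-driven reporter transcript in transiently transfected HepG2, 24 h post-dosing; quantified via RT-PCR plus capillary electrophoresis of fluorescent fragments. Gain or loss of signal fitted relative to DMSO baseline.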

Assay [18] concerns the target Signal transducer and activator of transcription 3 (Homo sapiens) (UniProt P40763). Kind of assay: ATG_STAT3_CIS: Attagene CIS-FACTORIAL HepG2 Assay for human Signal Transducer and Activator of Transcription 3 (STAT3) (AID 2282963). The note with it: HepG2, Attagene cis-factorial STAT3 reporter transcription; actives raise or lower the signal. In short, it runs like this:
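Readout: fluorescent reporter mRNA fragments resolved by capillary electrophoresis. Setup: HepG2 transfected with MRTUs reporting endogenous transcription-factor activity, dosed 24 h. Gain or loss of signal fitted bidirectionally against DMSO control.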

Assay [19] can be described thus: ATG_TA_CIS: Attagene CIS-FACTORIAL HepG2 Assay for human TA Basal Promoter (AID 2282964). The note with it: HepG2 Attagene CIS-factorial TA basal promoter reporter; actives raise or lower the signal. The method, boiled down:
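Transient MRTU transfection of HepG2 preceded 24 h compound exposure. Reporter mRNA levels were then read by RT-PCR with capillary electrophoresis, and this background-control endpoint was fitted bidirectionally to DMSO.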

Assay [20] is described as follows: ATG_TCF_b_cat_CIS: Attagene CIS-FACTORIAL HepG2 Assay for human T-Cell-Factor with beta-catenin (TCF/b-cat) (AID 2282965). The settings on record: HepG2 TCF/beta-catenin cis-reporter transcription, actives raise or lower the signal. The method, boiled down:
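Cells of the HepG2 line carry transiently transfected reporter units whose promoters respond to endogenous factors. Twenty-four hours post-dosing, reporter mRNA induction is measured by fluorescent RT-PCR and capillary electrophoresis, with DMSO as baseline.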

Activity calls are given as the source filed them. Rule for the calls: active = hit-call score of the fitted dose curve at least 0.9, where 1 is the maximum; inactive = score below 0.9.

Chain of Hypoxia-inducible factor 1-alpha (Homo sapiens) (Q16665 whole entry, looked up): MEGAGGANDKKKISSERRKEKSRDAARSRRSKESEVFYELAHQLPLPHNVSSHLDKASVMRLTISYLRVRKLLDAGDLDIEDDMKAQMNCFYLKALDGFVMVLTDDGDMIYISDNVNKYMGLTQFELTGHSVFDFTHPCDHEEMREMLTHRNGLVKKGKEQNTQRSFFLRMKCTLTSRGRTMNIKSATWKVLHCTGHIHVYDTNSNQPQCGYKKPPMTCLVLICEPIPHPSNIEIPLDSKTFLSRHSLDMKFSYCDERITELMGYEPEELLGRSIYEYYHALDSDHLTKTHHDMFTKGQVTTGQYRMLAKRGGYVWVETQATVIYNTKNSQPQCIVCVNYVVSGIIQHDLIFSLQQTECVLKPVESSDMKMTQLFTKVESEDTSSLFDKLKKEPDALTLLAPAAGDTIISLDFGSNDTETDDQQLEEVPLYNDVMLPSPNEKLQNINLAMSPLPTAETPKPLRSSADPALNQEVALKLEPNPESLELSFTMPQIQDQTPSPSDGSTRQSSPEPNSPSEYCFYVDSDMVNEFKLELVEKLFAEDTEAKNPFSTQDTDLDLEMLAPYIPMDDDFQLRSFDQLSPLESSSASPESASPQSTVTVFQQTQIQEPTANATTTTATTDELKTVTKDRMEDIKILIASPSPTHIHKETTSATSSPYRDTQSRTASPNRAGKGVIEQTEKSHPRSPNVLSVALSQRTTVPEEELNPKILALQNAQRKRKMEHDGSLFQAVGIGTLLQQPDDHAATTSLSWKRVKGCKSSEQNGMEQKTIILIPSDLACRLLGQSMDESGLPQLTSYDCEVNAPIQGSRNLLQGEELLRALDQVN
Chain of Hepatocyte nuclear factor 6 (Homo sapiens) (Q9UBC0 whole entry, looked up): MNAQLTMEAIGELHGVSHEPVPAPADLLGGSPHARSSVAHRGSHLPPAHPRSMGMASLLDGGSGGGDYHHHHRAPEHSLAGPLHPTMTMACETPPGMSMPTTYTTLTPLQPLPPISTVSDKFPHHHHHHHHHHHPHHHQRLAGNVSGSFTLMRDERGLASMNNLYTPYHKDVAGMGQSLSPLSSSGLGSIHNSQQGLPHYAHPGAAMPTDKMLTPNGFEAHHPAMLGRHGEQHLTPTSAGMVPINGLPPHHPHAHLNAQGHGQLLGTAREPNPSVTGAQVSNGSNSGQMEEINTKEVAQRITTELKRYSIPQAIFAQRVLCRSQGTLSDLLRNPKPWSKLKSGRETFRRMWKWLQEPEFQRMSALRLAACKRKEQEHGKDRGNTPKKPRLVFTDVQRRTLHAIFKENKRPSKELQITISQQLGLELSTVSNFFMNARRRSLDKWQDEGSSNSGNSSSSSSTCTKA
Chain of Paired box protein Pax-6 (Homo sapiens) (P26367 whole entry, looked up): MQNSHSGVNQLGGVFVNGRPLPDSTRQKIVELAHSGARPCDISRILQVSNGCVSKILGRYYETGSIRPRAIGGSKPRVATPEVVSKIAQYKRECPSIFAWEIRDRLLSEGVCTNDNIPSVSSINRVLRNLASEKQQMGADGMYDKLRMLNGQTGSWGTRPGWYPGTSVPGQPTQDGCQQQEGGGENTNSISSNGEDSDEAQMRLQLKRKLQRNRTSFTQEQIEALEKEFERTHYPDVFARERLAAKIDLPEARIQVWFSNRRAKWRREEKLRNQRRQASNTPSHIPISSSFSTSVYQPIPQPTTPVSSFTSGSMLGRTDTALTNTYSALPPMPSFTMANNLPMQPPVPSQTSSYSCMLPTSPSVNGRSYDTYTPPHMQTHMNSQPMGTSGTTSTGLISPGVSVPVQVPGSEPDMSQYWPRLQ
Chain of Heat shock factor protein 1 (Homo sapiens) (Q00613 whole entry, looked up): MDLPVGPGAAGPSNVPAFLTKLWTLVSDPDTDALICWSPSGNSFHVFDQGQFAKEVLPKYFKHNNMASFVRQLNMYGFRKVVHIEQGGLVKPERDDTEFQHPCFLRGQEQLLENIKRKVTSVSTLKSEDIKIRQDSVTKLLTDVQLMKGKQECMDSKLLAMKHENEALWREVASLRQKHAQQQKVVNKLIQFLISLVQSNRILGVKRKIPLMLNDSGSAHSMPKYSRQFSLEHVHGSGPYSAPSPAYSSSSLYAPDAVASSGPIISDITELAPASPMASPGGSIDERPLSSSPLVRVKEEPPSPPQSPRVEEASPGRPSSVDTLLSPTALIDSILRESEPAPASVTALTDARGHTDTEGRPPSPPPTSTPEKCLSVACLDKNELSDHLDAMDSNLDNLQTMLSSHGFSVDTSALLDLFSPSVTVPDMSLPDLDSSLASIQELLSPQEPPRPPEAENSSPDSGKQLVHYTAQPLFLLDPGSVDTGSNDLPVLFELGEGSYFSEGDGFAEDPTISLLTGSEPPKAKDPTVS
Chain of Bile acid receptor (Homo sapiens) (Q96RI1 whole entry, looked up): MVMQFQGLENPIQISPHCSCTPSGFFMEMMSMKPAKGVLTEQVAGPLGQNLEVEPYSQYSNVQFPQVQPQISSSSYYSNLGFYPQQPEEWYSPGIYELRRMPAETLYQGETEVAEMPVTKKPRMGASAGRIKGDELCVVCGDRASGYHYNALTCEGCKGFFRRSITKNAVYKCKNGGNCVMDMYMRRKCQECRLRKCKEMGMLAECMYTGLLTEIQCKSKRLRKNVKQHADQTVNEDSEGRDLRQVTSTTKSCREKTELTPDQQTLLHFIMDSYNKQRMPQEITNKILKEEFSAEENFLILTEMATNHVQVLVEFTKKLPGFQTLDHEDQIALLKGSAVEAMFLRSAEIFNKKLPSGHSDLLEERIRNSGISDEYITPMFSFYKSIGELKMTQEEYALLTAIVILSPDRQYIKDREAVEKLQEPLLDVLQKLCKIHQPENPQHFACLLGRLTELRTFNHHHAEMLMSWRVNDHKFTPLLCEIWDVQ
Chain of Signal transducer and activator of transcription 3 (Homo sapiens) (P40763 whole entry, looked up, the tested form may be a part): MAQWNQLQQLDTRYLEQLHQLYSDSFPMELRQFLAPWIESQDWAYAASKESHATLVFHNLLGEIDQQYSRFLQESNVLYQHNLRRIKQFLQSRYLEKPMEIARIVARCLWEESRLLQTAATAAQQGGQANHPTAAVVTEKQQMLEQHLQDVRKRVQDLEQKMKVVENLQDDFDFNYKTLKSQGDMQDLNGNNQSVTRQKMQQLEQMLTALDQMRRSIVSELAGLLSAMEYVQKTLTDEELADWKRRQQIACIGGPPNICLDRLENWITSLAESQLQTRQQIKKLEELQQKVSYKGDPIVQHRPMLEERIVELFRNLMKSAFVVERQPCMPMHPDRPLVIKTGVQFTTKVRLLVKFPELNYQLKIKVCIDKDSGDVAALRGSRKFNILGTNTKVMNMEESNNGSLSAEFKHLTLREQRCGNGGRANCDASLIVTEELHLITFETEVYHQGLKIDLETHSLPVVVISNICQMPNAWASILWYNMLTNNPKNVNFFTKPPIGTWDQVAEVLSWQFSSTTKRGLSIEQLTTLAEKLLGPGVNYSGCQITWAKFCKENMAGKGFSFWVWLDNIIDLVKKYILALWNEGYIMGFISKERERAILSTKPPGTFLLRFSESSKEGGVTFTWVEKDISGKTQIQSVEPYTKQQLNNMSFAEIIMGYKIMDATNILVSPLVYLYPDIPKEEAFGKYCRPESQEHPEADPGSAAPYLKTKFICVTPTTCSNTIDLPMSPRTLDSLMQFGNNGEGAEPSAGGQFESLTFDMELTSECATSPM

As to `C/C=C(\C)C(=O)OCCc1ccccc1`, the outcome in [1], in assay [2], in assay [3], in [4], in assay [5] and in assay [6] was inactive. The result in assay [7], in [8], in assay [9], in assay [10], in assay [11] and in assay [13] was inactive. Also, the call in [14], in assay [15], in assay [16], in assay [17], in assay [18] and in assay [19] was inactive. The compound was classed as inactive in [20]. For the same compound, in [12], the AC50 is 27.7 µM (active).

For `COC(C)(C)CCCC(C)CC=O` (stereo unspecified), the compound was called inactive in [1], in assay [2], in assay [3], in assay [4], in [5] and in assay [6]. In addition, the outcome in assay [7], in assay [8], in assay [9], in assay [10], in assay [11] and in [12] was inactive. Besides, the call in [13], in assay [14], in assay [16], in [17], in assay [18] and in assay [19] was inactive. Also, the compound was classed as inactive in [20].

Consider `C=CC(C)C#N` (stereo unspecified), for which the compound was classed as inactive in assay [1], in assay [2], in assay [3], in assay [4], in assay [5] and in assay [6]. The call in [7], in assay [8], in assay [9], in assay [11], in [12] and in assay [13] was inactive. In addition, the call in [14], in [15], in assay [17], in assay [18], in [19] and in assay [20] was inactive.

`CCc1ccc(O)c(OC)c1`: the outcome in [1], in [2], in assay [3], in [4], in [5] and in [6] was inactive. The compound was called inactive in assay [7], in [8], in [9], in assay [11], in [12] and in assay [13]. For the same compound, the call in assay [14], in assay [15], in [16], in [17], in [18] and in assay [19] was inactive. Further, the compound was called inactive in assay [20].
